Assay results from PubChem BioAssay (NCI).
The panel holds about 79,000 compounds, 15% with a hit somewhere; the sample as a whole holds those more often. Active and inactive are the calls of the source. No stated cut-off is given here; in the data, active means growth inhibition above about 70%; inactive means the rest.

Columns and labels:
[1] = NCI Yeast Anticancer Drug Screen. Data for the rad52 strain (AID 147);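 further: 0% = growth of vehicle-treated control cultures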; conditions: S. cerevisiae rad52 mutant growth inhibition, hits give high values
How it was run: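 Read-out: growth inhibition versus vehicle-treated controls. Cells were a DNA repair-deficient yeast strain treated with compounds.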

[2] = NCI Yeast Anticancer Drug Screen. Data for the wt1 strain (AID 149);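 further: 0% = growth of vehicle-treated wt1 cultures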; conditions: S. cerevisiae wt1 strain (SPY 50644) growth inhibition, hits give high values
How it was run: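 Yeast wt1 strain exposed to compounds; growth inhibition measured relative to vehicle-treated controls.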

[3] = NCI Yeast Anticancer Drug Screen. Data for the rad50EPP+ strain (AID 151);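 further: 0% = growth of vehicle-treated control cultures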; conditions: S. cerevisiae rad50 mutant strain, hits give high values
How it was run: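 Growth inhibition read against vehicle controls in rad50EPP+ yeast, a strain altered in DNA damage repair, after compound exposure.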

[4] = NCI Yeast Anticancer Drug Screen. Data for the rad50 strain (AID 155);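 further: 0% = growth of vehicle-only cultures of the same strain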; conditions: S. cerevisiae rad50 strain growth inhibition, hits give high values
How it was run: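 Yeast carrying a defined DNA repair defect were exposed to test compounds, and growth was compared with vehicle-treated controls to give percent inhibition.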

[5] = NCI Yeast Anticancer Drug Screen. Data for the mec2-1 strain (AID 157); conditions: S. cerevisiae mec2-1 strain, hits give high values
How it was run: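 Yeast mec2-1 mutant treated with compound. Readout: growth inhibition vs vehicle controls.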

[6] = NCI Yeast Anticancer Drug Screen. Data for the rad14 strain (AID 159);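 further: 0% = growth of vehicle-treated control cultures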; conditions: S. cerevisiae rad14 strain growth inhibition, hits give high values
How it was run: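 Yeast cells carrying a defined DNA-repair defect were exposed to compounds, and growth inhibition was calculated relative to vehicle-treated control cultures.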

[7] = NCI Yeast Anticancer Drug Screen. Data for the sgs1 mgt1 strain (AID 161);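 further: 0% = growth of cultures given vehicle only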; conditions: S. cerevisiae sgs1 mgt1 strain, hits give high values
How it was run: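 Read-out: growth inhibition vs vehicle controls. Cells: mutant yeast strain deficient in DNA damage repair.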

[8] = NCI Yeast Anticancer Drug Screen. Data for the CLN2oe strain (AID 163);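 further: 0% = growth of vehicle-only control cultures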; conditions: S. cerevisiae CLN2oe strain, hits give high values
How it was run: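 Read-out: yeast growth inhibition, expressed relative to vehicle-only controls. The strain bears an engineered cell-cycle alteration.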

[9] = NCI Yeast Anticancer Drug Screen. Data for the cln2 rad14 strain (AID 165);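 further: 0% = growth equal to vehicle treated cultures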; conditions: S. cerevisiae cln2 rad14 strain, hits give high values
How it was run: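 cln2 rad14 yeast strain; compound exposure; growth inhibition read vs vehicle controls.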

[10] = NCI Yeast Anticancer Drug Screen. Data for the bub3 strain (AID 167); conditions: S. cerevisiae bub3 mutant strain, hits give high values
How it was run: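 Compounds were applied to a genetically altered yeast strain carrying a cell-cycle control defect. Growth inhibition was scored against vehicle-treated controls.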

[11] = NCI Yeast Anticancer Drug Screen. Data for the wt2 strain (AID 169);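 further: 0% = growth of vehicle-treated yeast cultures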; conditions: S. cerevisiae wt2 strain growth inhibition, hits give high values
How it was run: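 Read-out: growth inhibition versus vehicle-treated control cultures after compound exposure of the yeast strain.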

[12] = NCI Yeast Anticancer Drug Screen. Data for the mlh1 strain (AID 171);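 further: 0% = growth of vehicle-treated control cultures of the same strain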; conditions: S. cerevisiae mlh1 strain growth inhibition, hits give high values
How it was run: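 Read-out: growth inhibition versus vehicle controls. Strain: engineered yeast with a defined DNA repair or cell cycle defect, compound-treated.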

[13] = NCI Yeast Anticancer Drug Screen. Data for the sgs1 strain (AID 173);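 further: 0% = growth of vehicle-only control cultures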; conditions: S. cerevisiae sgs1 mutant, hits give high values
How it was run: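 Read-out: yeast growth inhibition relative to vehicle controls, following compound exposure of a strain with a defined DNA repair/cell cycle alteration.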

[14] = NCI Yeast Anticancer Drug Screen. Data for the mlh1 rad18 strain (AID 175); conditions: S. cerevisiae mlh1 rad18 strain growth inhibition, hits give high values
How it was run: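 Yeast w/ defined DNA-repair lesions; compound exposure; growth vs vehicle controls → % inhibition.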

[15] = NCI Yeast Anticancer Drug Screen. Data for the rad18 strain (AID 177); conditions: S. cerevisiae rad18 mutant growth inhibition, hits give high values
How it was run: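 Readout: growth inhibition vs vehicle controls. Cells: genetically altered yeast strain, DNA repair defect.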

[16] = at 5.0 µM (retest, dose inferred, filed as 0.5)
[17] = at 50.0 µM (retest, dose inferred, filed as 5.0)

Measured: growth inhibition

BrC/C=C/C[P+](c1ccccc1)(c1ccccc1)c1ccccc1
inactive: [1]; at 1.2 µM 8% | [1]; at 3.7 µM 27% | [2]; at 1.2 µM 4% | [2]; at 3.7 µM 9% | [3]; at 1.2 µM -12% | [3]; at 3.7 µM -14% | [3]; at 11.0 µM -8% | [3]; at 33.0 µM 45% | [4]; at 1.2 µM 7% | [4]; at 3.7 µM 13% | [5]; at 1.2 µM 5% | [5]; at 3.7 µM 12% | [5]; [16] 23% | [5]; [17] 23% | [6]; at 1.2 µM 5% | [6]; at 3.7 µM 7% | [7]; [16] 18% | [7]; [17] 18% | [8]; at 1.2 µM -3% | [8]; at 3.7 µM 10% | [9]; [16] 47% | [9]; [17] 47% | [10]; at 1.2 µM -5% | [10]; at 3.7 µM -7% | [10]; [16] 18% | [10]; [17] 18% | [11]; at 1.2 µM 3% | [11]; at 3.7 µM 9% | [12]; at 1.2 µM -5% | [12]; at 3.7 µM 1% | [13]; at 1.2 µM 4% | [13]; at 3.7 µM 10% | [14]; [16] 43% | [14]; [17] 43% | [15]; at 1.2 µM 9% | [15]; at 3.7 µM 33%
active: [1]; at 11.0 µM 96% | [1]; at 33.0 µM 98% | [1]; at 100.0 µM 99% | [2]; at 11.0 µM 94% | [2]; at 33.0 µM 98% | [2]; at 100.0 µM 98% | [3]; at 100.0 µM 91% | [4]; [16] 79% | [4]; at 11.0 µM 93% | [4]; at 33.0 µM 98% | [4]; [17] 79% | [4]; at 50.0 µM 90% | [4]; at 100.0 µM 98% | [5]; at 11.0 µM 96% | [5]; at 33.0 µM 98% | [5]; at 50.0 µM 92.9% | [5]; at 100.0 µM 99% | [6]; at 11.0 µM 96% | [6]; at 33.0 µM 99% | [6]; at 100.0 µM 99% | [7]; at 50.0 µM 92% | [8]; at 11.0 µM 94% | [8]; at 33.0 µM 98% | [8]; at 100.0 µM 99% | [9]; at 50.0 µM 87.7% | [10]; at 11.0 µM 94% | [10]; at 33.0 µM 98% | [10]; at 50.0 µM 88.7% | [10]; at 100.0 µM 98% | [11]; at 11.0 µM 95% | [11]; at 33.0 µM 98% | [11]; at 100.0 µM 99% | [12]; at 11.0 µM 83% | [12]; at 33.0 µM 98% | [12]; at 100.0 µM 99% | [13]; at 11.0 µM 95% | [13]; at 33.0 µM 98% | [13]; at 100.0 µM 99% | [14]; at 50.0 µM 87.7% | [15]; at 11.0 µM 96% | [15]; at 33.0 µM 98% | [15]; at 100.0 µM 98%
